# High-throughput results: PubChem BioAssay, University of Kansas High Throughput Screening Laboratory
# Shown are actives, neighbours in structure and some others; about 3.6% of the full set was active somewhere.
# Pf apPOL block – Pf-apPOL DNA polymerase inhibition; Recombinant Pf-apPOL, molecular beacon fluorescence, 1.5 h; inhibition, % at 10 µM; hit rate 0.25% among 210,000; AID 1794808
# mHTT-CaM PPI inh – disrupts binding of mutant huntingtin to calmodulin. inhibition, % at 15 µM. AlphaScreen His-mHTT/GST-CaM binding, luminescence. P42858. hit rate 3.6% among 190,000;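 also: 0% = both proteins with DMSO and 100% = one protein alone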
# Active calls of the source: *; / = no result shown. Rule as the data show it: active = inhibition above about 50%; inactive = the rest.
SMILES,Pf apPOL block,mHTT-CaM PPI inh
O=C(CN1CCN(c2ccccn2)CC1)Nc1ccc(Cl)c(C(F)(F)F)c1,-3,31
COCCNC(=O)NC(C)Cc1ccco1 (stereo not drawn),2,-2
Cc1cc(C)c(S(=O)(=O)Nc2ccc3oc(=O)sc3c2)cc1C,2,42
N=c1oc2c(Br)cc(Br)cc2cc1C(N)=O,-4,44
Cc1nc(C)c(Cc2ccccc2)c(N2CCN(C(=O)C(C)(C)CCl)CC2)n1,-4,20
O=S(=O)(c1ccc(-c2ccccc2)cc1)N1CCN(c2ccccc2)CC1,-2,0
O=C(Nc1ccc2c(c1)OCO2)N1CCC2(CC1)Nc1cc(F)ccc1-n1cccc12,-3,68*
Cc1ccc(-n2cc(C(=O)N3CCCC3)c3ccccc3c2=O)cc1C,-6,10
O=C(O)CCC(=O)Nc1nc2n(n1)C(c1ccccc1)C=C(c1ccccc1)N2 (stereo not drawn),0,18
COc1ccc(Cl)cc1NC(=O)C1CCN(c2nccc3sccc23)CC1,-3,100*
O=C1N=C(c2ccccc2)S/C1=C/c1ccc2c(c1)OCO2,1,-3
O=C(c1ccccc1Cl)N1N=C2CCCCC2C1(O)C(F)(F)F (stereo not drawn),-1,-2
C/C(Cl)=C\CN1C(=O)C(=O)c2cccc(C)c21,1,20
Fc1ccc(C2=CC(c3ccc(F)cc3)n3nnnc3N2)cc1 (stereo not drawn),-6,-16
Cc1cc(I)c2c(c1)C1C=CCC1C(C(=O)O)N2 (stereo not drawn),-3,81*
Cn1c(=O)c(NCCc2ccc(Cl)cc2)nc2ccncc21,-5,-2
Cc1cc(C)nc(SC(NC(=O)c2ccccc2)C(=O)c2ccccc2)n1 (stereo not drawn),0,94*
O=C1c2ccccc2-c2onc3ccc(Nc4ccccc4)c1c23,1,43
CC1=NN(c2ccc(C(=O)O)cc2)C(=O)/C1=C/c1ccc(N(C)C)cc1,-4,4
CN(C)c1ccc(CC2C(=O)Nc3ccccc32)cc1 (stereo not drawn),6,/
COC(CNC(=O)c1cnn2c(C)c(Cc3ccccc3)c(C)nc12)OC,-4,13
O=C(NC1CCCC1)c1ccc2ncc3c(=O)n(-c4ccc(F)cc4)[nH]c3c2c1,0,3
Nc1nc2n(n1)C(c1ccc(Cl)cc1)CC(c1ccccc1)N2 (stereo not drawn),-7,8
Cc1ccc(CN2C(=O)/C(=C/C(=O)O)Sc3ccccc32)cc1,28,60*
Cc1ccc(Cl)cc1NC(=O)c1cc2n(n1)CCCC2,0,-12
SMILES,Pf apPOL block,mHTT-CaM PPI inh
O=C(c1ccncc1)N1CCCC2(C1)Nc1ccccc1NC2=NCc1ccccc1 (stereo not drawn),0,24
CCc1nnc(NC(=O)C2CCCN(c3ncnc4c3nc3n4CCCCC3)C2)s1 (stereo not drawn),0,1
O=C(Nc1ccccc1C(F)(F)F)OCCCN1CCC2(CCC(c3ccccc3)CC2)C1=O (stereo not drawn),0,93*
COc1cccc(Nc2nc(-c3ccc(F)cc3)cs2)c1,-1,59*
CC(C)NC(=O)C1CN(C(=O)c2ccc(Cl)cc2)CC1c1cccc(F)c1 (stereo not drawn),-12,14
O=C(NC(Nc1ccccc1Cl)C(Cl)(Cl)Cl)c1cc([N+](=O)[O-])cc([N+](=O)[O-])c1 (stereo not drawn),-5,61*
CCc1ccc(-n2cnc3cc(C(=O)N4CCOCC4)ccc32)cc1,28,4
Cc1ccc(OCC(=O)N2CCCC2c2nc(-c3cccc(C)c3)no2)cc1 (stereo not drawn),0,80*
COc1ccc(OC)c(-c2cc(C(=O)NCC#CCN3CCc4ccccc4C3)[nH]n2)c1,2,53*
CC1Cc2ccccc2N1C(=O)c1ccc(Cl)cc1 (stereo not drawn),2,-39
CCCCNC(=O)c1c(Cl)nc(Cl)c([N+](=O)[O-])c1Cl,-5,94*
COC(=O)c1cnc2nc(C)ccc2c1Nc1ccc(C)cc1Cl,8,47
CCn1c(CCNC(=O)c2cccc(N(C)C)c2)nc2c(C)cccc2c1=O,1,59*
O=S(=O)(NCCSC1CCCCC1)c1ccc2c(c1)OCCO2,3,-4
O=C(CN(c1cc(C(F)(F)F)ccc1Cl)S(=O)(=O)c1ccccc1)N1CCOCC1,-1,0
